# Compound activity (PubChem BioAssay)
# G9a block: G9a (human) methyltransferase inhibition. G9a H3K9 monomethylation, AlphaScreen, 2 h. Potency, µM (doses to about 102 µM), without a hit: at the highest dose activity, negative = inhibition, usual class: inhibitors. 350,000 tested, 8.8% active. AID 504332; also: % is scaled to controls: 0 for no effect and ±100 for the full control effect; nearly all actives have a fitted effect of over 75% in size
#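 Methyltransferase reactions run at room temperature for 2 h (20 nM enzyme, 500 nM biotin-H3K9 peptide, 20 uM SAM) after a 15 min compound preincubation; product detected by AlphaScreen beads and anti-H3K9me1 antibody.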
# Sfp PPTase inh: blocks B. subtilis Sfp PPTase activity. Q9F4F7. Biochemical Sfp PPTase activity, qHTS. Potency, µM, inactives show largest response in the series, negative = inhibition, most hits filed as inhibitors. 310,000 tested, 3.5% active;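 also: the enzyme is Sfp with the accession as filed and its product quenches rhodamine fluorescence; 0% = enzyme reaction without inhibitor and -100% = no enzyme wells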
#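 Reaction rates are the 30-min fluorescence difference (ex 525, em 598 nm) in wells containing 15 nM Sfp, 5 uM rhodamine-CoA and 12.5 uM BHQ-2-YbbR at pH 7.6 with 10 mM MgCl2.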
# BAZ2B inh: BAZ2B (human) inhibition | Q9UIF8 | AlphaScreen BAZ2B-H3K14Ac peptide displacement | Potency, µM (titrated, usually from 114 µM), for inactives: at the top dose activity change, negative = inhibition, hits mostly inhibitors | 360,000 tested, 4.4% active | AID 504333; also: % is scaled to controls: 0 for no effect and ±100 for the full control effect; nearly all actives have a fitted effect of over 60% in size
#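 In this displacement format the biotinylated H3(5-23) peptide acetylated at Lys14 serves as ligand at 50 nM, with BAZ2B at 50 nM in PBS pH 7.4 containing 0.01% Tween-20. Donor and acceptor beads are 10 ug/mL final.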
# HP1b binding inh: blocks HP1-beta chromodomain binding to methylated histone tails | 390,000 tested, 0.56% active | Potency, µM (doses to about 114 µM), inactives show at the highest dose activity change, negative = inhibition, most hits filed as inhibitors | AlphaScreen HP1-beta / biotin-H3K9me3 peptide binding | AID 540317 | P83916; also: nearly all actives have a fitted effect of over 70% in size
#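 AlphaScreen: HP1-beta (50 nM) preformed 30 min with biotin-H3(1-18)K9me3 peptide (50 nM) in PBS pH 7.4, 0.01% Tween-20. Compound added for 30 min at RT, then streptavidin donor/nickel chelate acceptor beads (10 ug/mL) for 30 min.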
# JMJD2A Tudor: inhibitors of human JMJD2A Tudor domain | O75164 | AlphaScreen JMJD2A-Tudor / H3K4me3 peptide binding | Potency, µM (doses to about 114 µM), for inactives: at the highest dose activity change, negative = inhibition, actives largely listed as inhibitors | 390,000 tested, 4.4% active; also: % is scaled to controls: 0 for no effect and ±100 for the full control effect; nearly all actives have a fitted effect of over 50% in size
# PLK1 PBD block: inhibitors of human PLK1 polo-box domain binding; P53350; Plk1 PBD binding of FITC phosphopeptide, fluorescence polarization; Potency, µM, for the others: max response, negative = inhibition, actives largely listed as inhibitors; 360,000 tested, 2.8% active; AID 720504; also: series mostly up to about 57 µM; % is scaled to controls: 0 for no effect and ±100 for the full control effect; nearly all actives have a fitted effect of over 65% in size
# Target sequence (P53350 whole entry, looked up, the tested form may be a part): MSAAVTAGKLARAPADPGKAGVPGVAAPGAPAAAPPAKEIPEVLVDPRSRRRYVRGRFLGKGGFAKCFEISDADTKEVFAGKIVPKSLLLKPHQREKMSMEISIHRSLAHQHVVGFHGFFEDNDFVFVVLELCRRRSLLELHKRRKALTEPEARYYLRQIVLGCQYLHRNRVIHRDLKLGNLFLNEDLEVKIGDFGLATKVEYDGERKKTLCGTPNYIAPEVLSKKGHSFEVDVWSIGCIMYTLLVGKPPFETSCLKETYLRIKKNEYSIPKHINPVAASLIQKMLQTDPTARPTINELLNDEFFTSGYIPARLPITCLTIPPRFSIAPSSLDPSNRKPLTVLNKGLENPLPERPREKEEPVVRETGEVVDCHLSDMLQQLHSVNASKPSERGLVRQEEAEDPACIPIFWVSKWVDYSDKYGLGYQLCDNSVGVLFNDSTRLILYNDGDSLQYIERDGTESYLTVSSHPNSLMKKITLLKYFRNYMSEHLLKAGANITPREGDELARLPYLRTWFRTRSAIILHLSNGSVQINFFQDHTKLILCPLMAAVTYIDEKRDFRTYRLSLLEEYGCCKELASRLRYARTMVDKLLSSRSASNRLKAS
# Numbers without * were called inactive; ? = inconclusive; nt = no result given; ! = not confirmed by another sample; [ ] = dose if it differs, or a comment. Hits are enriched below; roughly 12% of the tested compounds scored in any of these assays. Calls follow the shape of the dose curve; as a rule, active = well fitted curve in the direction sought with a large enough effect; inconclusive = small, poorly fitted or top-dose-only effect, or another doubt; inactive = no such curve, though single readings can be large; an effect the other way counts as inactive or inconclusive. Potency is read from the fitted curve at half-maximal effect.
SMILES,G9a block,Sfp PPTase inh,BAZ2B inh,HP1b binding inh,JMJD2A Tudor,PLK1 PBD block
NS(=O)(=O)c1ccc(NC(=S)N2CCN(Cc3ccc4c(c3)OCO4)CC2)cc1,-106%[59 µM],22µM*,-37%,-1%,-22%,12µM*
Cc1ccc(C)c(Nc2nc3ccccc3[nH]2)c1,nt,nt,nt,37%,-14%,-2%
CC(C)(c1ccccc1)c1ccc(OCCn2cnc3ccccc3c2=O)cc1,12%[12.7 µM],-7%,-3%,73%,-3%,1%
Cc1cccc(NC(=O)C(=O)C2C(=O)Nc3ccccc32)c1 (stereo not given),45µM*,13%,-13%,29%,-35%,-1%
Cc1ccc(N=C2NC(=O)C(CO)(CO)S2)cc1,-36%,10%,-20%,16%,-10%,-15%
COc1ccc(CN2CCN(Cc3ccccc3C(F)(F)F)CC2)c(OC)c1,45µM*,?,28µM*,28µM*,1.6µM*,3%
CC(C)=C1C2CCC1C1C(=O)N(c3ccc4c(c3)OCO4)C(=O)C21 (stereo not given),-7%[59 µM],4%,0%,27%,-2%,0%
Clc1ccc(Sc2cc(Cl)c(Cl)cc2Cl)cc1,nt,-15%,nt,nt,nt,nt
COC(=O)[C@@]1(Cc2ccc(OC)cc2)[C@H]2c3cc(C(=O)N(C)C)n(Cc4ccc(C)o4)c3C[C@H]2CN1C(=O)c1ccccc1,nt,25µM*,nt,nt,nt,nt
COC(=O)c1ccc2nc(C3CCCCC3)c(Cc3ccccc3)n2c1,nt,nt,nt,nt,nt,-4%
Cc1c(C(=O)O)[nH]c2ccc([N+](=O)[O-])cc12,?,4%,79µM*,?,79µM*,?
CNC(=O)c1nn(C)c(=O)[nH]c1=O,nt,nt,nt,3%,-3%,-12%
CCN(c1ccccc1)S(=O)(=O)c1ccc2[nH]cc(C(=O)NCCOC)c(=O)c2c1,13%[12.7 µM],2%,10%,0%,-18%,-4%
Cc1ccc(NC(=S)N/N=C/c2ccc([N+](=O)[O-])s2)cc1,40µM*,-22%,14µM*,?,40µM*,-4%
COc1ccc(CCNC(=O)c2cc(-c3ccc(Cl)cc3)on2)cc1OC,-6%[59 µM],nt,3%,26%,-25%,nt
COc1ccc(C(=O)Nc2ccc3nc4c(c(Nc5ccccc5OC)c3c2)CCCC4)c(OC)c1,?,nt,-20%,11%,-23%,nt
CCN(CC)S(=O)(=O)c1cccc(C(=O)N/N=C(\C)c2ccc(O)cc2O)c1,28%,16%,8.9µM*,30%,?,120%
CCCC[n+]1ccn(C2=C([O-])c3ccccc3C(=O)/C2=N\S(=O)(=O)c2ccc(Br)cc2)c1,45µM*,-12%,89µM*,18%,-12%,-5%
Cc1ccc(S(=O)(=O)Cc2ccc(C(=O)N3CCc4ccccc4C3)o2)cc1,50µM*,-2%,50µM*,?,56µM*,?
CCOC(=O)COc1c(-c2ccc(OC)cc2)oc2ccccc2c1=O,5%[59 µM],?,42%,125%,29%,-1%
CC(=O)NS(=O)(=O)c1ccc2sc(C)nc2c1,-7%,79µM*,-25%,25%,-7%,-13%
COc1ccc(C2=CC(c3ccco3)n3ncnc3N2)cc1 (stereo not given),11µM*,-45%,?,30%,-21%,34µM*
CCC(C)Nc1nc(-c2ccccn2)nc2ccccc12 (stereo not given),16%,-12%,20%,46%,?,-2%
COC(=O)C(C)NC(=O)C1CCCN1C(=O)CNC(=O)OCc1ccccc1 (stereo not given),17%,16%,-1%,20%,-6%,1%
CC(Oc1cc2oc(=O)c3c(c2cc1Cl)CCCC3)C(=O)NCCN1CCOCC1 (stereo not given),22%,5%,-11%,8%,?,24µM*
O=C(CSc1nc(-c2cccc(Cl)c2)nc2cc(=O)[nH]n12)Nc1ccccc1,-7%[59 µM],nt,56µM*,-1%,?,nt
C=CCn1c(-c2cccc(OC)c2)n[nH]c1=S,7.1µM*,1%,7%,3%,11µM*,-3%
